IL-1B inflam inh: inflammasome signaling inhibition, IL-1 beta readout. THP-1 LPS/ATP IL-1B secretion, AlphaLISA, 16 h; stronger effect = lower value. activity change, % at 57.5 µM. 360,000 tested, 4.7% active. AID 743279; in the data active = activity change below about -50%; inconclusive = mostly about -30% to -49%; also: % is scaled to controls: 0 for no effect and ±100 for the full control effect
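THP-1 cells pretreated 1 hr with compounds (up to 57.5 uM final), then stimulated with LPS (250 ng/mL final) plus ATP (1.25 mM final); secreted IL-1B measured by AlphaLISA after 16 hr, decreased signal indicating inhibition.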
MCF10A rerep: DNA re-replication induction in MCF 10a cells; MCF 10A DNA re-replication, Hoechst nuclear intensity, 48 h; Potency, µM (doses to about 46.1 µM), for inactives: top-dose activity, positive = re-replication, actives largely listed as activators; 350,000 tested, 2.9% active; AID 624296; also: potency is read from the fitted curve at half-maximal effect; % of control where 0% means no effect; nearly all actives have a fitted effect of over 50% in size
KB-V1 MDR tox: kills drug-selected multidrug resistant KB-V1 cells. KB-V1 MDR cells viability, CellTiter-Glo, 72 h. Potency, µM (highest dose often 46.1 µM), actives largely listed as cytotoxic. 400,000 tested, 3.4% active; also: potency is read from the fitted curve at half-maximal effect; % is scaled to controls: 0 for no effect and ±100 for the full control effect; nearly all actives have a fitted effect of over 60% in size
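KB-V1 MDR subline cells in DMEM (phenol-red free, 10% FBS) exposed to compounds in qHTS concentration series for 72 h at 37 degrees C. Viability read by CellTiter-Glo luminescence; concentration-effect curves fitted after normalization and correction.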
KB-3-1 tox: KB-3-1 parental cell cytotoxicity | KB-3-1 viability, CellTiter-Glo ATP luminescence, 72 h | Potency, µM (doses to about 46.1 µM), actives largely listed as cytotoxic | 400,000 tested, 1.4% active; also: potency is read from the fitted curve at half-maximal effect; % is scaled to controls: 0 for no effect and ±100 for the full control effect; nearly all actives have a fitted effect of over 60% in size
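KB-3-1 parental drug-naive adenocarcinoma cells in DMEM/10% FBS, incubated 72 h at 37 C with pin-transferred compounds across a concentration series. Viability by CellTiter-Glo luminescence; concentration-response curves fitted after normalization.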
SW480 rerep: DNA re-replication induction in SW480 cells; SW480 DNA re-replication, Hoechst DNA content imaging, 48 h; Potency, µM (series often up to 46.1 µM), for the others: top-dose re-replication activation, usual class: activators; 340,000 tested, 1.8% active; also: potency is read from the fitted curve at half-maximal effect; % of control where 0% means no effect; nearly all actives have a fitted effect of over 55% in size
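Image-based DNA-content assay: after two days of treatment, nuclei were labelled with the DNA dye Hoechst and imaged, and hits were compounds raising the count of nuclei showing high fluorescence intensity.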
* = called active by the depositor; i = inactive; u = inconclusive; x = not tested or not shown; ! = not confirmed by another sample. Only some compounds are listed: those with a hit (about 9.9% of all), similar ones and a draw of the others. Unless noted, calls follow the shape of the dose curve; as a rule, active = well fitted curve in the direction sought with a large enough effect; inconclusive = small, poorly fitted or top-dose-only effect, or another doubt; inactive = no such curve, though single readings can be large; an effect the other way counts as inactive or inconclusive.

SMILES	IL-1B inflam inh	MCF10A rerep	KB-V1 MDR tox	KB-3-1 tox	SW480 rerep
CC(C)CSC1=NSC2=NC(=O)/C(=C\c3coc4ccccc4c3=O)C(=N)N12	4	21µM*	i	i	-9%
COC(=O)C[C@H]1CC[C@@H](NC(=O)Nc2c(C)noc2C)[C@@H](CO)O1	-10	x	i	i	x
COc1ccccc1NC(=O)CN1C(=O)C2(SCC(=O)N2c2ccc(C)c(C)c2)c2ccccc21 (stereo unspecified)	x	x	u	18µM*	x
Cc1ccc2c(c1)[C@H]1[C@H](CO2)[C@H](c2ccccc2)[C@]2(C)C(=O)Nc3ccc(Cl)cc3C(=O)N12	u	u	u	u	15µM*
CCOc1c(O)ccc(/C=C2\SC(=S)NC2=O)c1[N+](=O)[O-]	-16	26µM*	i	i	26%
N#Cc1c(C(F)(F)F)cc(-c2cccs2)nc1SC(C(=O)O)c1ccccc1 (stereo unspecified)	67	21µM*	i	i	-14%
CCOc1ccc2[nH]c(=O)c(CN(CC3COCCO3)C(=O)c3ccco3)cc2c1 (stereo unspecified)	2	0%	i	i	-4%
CCOC(=O)[C@]12CCCC=C1N(Cc1cccc3ccccc13)C(=O)[C@H](CC(=O)N1CCSCC1)C2	-5	x	18µM*	i	x
CCNc1nc(Oc2ccc(F)cc2)cc(C(F)(F)F)n1	0	3%	i	i	-3%
Cc1ccc(NC(=O)C2CCN(S(=O)(=O)c3ccc4c(c3)CCCC(=O)N4)CC2)c(Br)c1	-12	u	i	i	8%
Cc1ccc(/C=C/S(=O)(=O)NCCC(=O)NCc2ccc(F)cc2)cc1	-3	0%	i	i	-17%
C[C@]12CCC3c4ccc(OCC(=O)O)cc4CCC3C1CCC2=O (stereo partly specified)	-6	6%	i	i	1%
O=c1c2ccccc2nnn1CSc1ccc2ccccc2n1	-28	u	23µM*	i	65%
COc1ccc(S(=O)(=O)NC2CC(=O)N(c3ccc4c(c3)OCCO4)C2)cc1 (stereo unspecified)	32	-4%	i	i	-286%
C[C@@H]1C(c2cccc(Cl)c2)=NN(c2ccc(Br)cc2)[C@H]1C(=O)N1CCOC1=O	-51*	u	i	i	3.3µM*
CCn1c2ccccc2c2cc(NC(=O)CC(C)=O)ccc21	0	u	i	i	-40%
O=C(CSc1nc2[nH]c(=O)cc(O)c2s1)Nc1nncs1	-9	-4%	i	i	9%
Cc1ccccc1CS(=O)(=O)c1ncc(Cl)c(C(=O)Nc2ccc(F)cc2)n1	-98*	u	i	i	-4%
Cc1ccc(S(=O)(=O)N2C(=O)c3cccc4cccc2c34)cc1	18	9.2µM*	i	u	u
CCOC(=O)COc1cccc2c(=O)n(CC(=O)N3CCC(C)CC3)ccc12	-19	-7%	i	i	1%
Cn1cnnc1SC1c2cccc3cccc(c23)C1NS(=O)(=O)c1ccccc1 (stereo unspecified)	-13	-1%	i	i	0%
COc1cc(-c2noc(C)c2C#Cc2ccc(N)cc2)cc(OC)c1OC	69	u	1.3µM*!	0.82µM*!	1.2µM*
Cc1cc(C)nc(NC2=NCC(=O)N2c2ccccc2)n1	-3	20%	i	i	5%
CCn1c(CN2CCOCC2)nnc1SCC(=O)Nc1ccc(C(C)=O)cc1	i	-7%	i	i	-7%
COCCCNC(=O)c1c(N)n(/N=C/c2cccnc2)c2nc3ccccc3nc12	u	u	i	i	u
CCN(CC)CCCN(C(=O)c1cccs1)c1nc(-c2ccc(OC)cc2)cs1	u	u	8.2µM*	u	18µM*
